For one assay, the target named is C1orf105. Briefly: pooled miR-30 sensor sort-seq; sequence = guide strand. Particulars: shRNA.
As to TTTCATTTCTTGACATGTGGAG, the sensor-assay potency score (higher = more potent) is 0.0387.

The sequence TTCTGGGCAAGGAAGAACGTTG returned a sensor-assay potency score (higher = more potent) of -0.752.

With TACAATTCTCAAAGGATGCTTT, the sensor-assay potency score (higher = more potent) is -0.234.

Sequence TTGACATGTGGAGCACAGCTGT displayed a sensor-assay potency score (higher = more potent) of -0.883.

As to AACATCTGGAACTTGAAACAAA, the sensor-assay potency score (higher = more potent) is -0.678.

TTTGGGTTGATGAAGACTCATT: the sensor-assay potency score (higher = more potent) was -1.17.

TAGTGAATGTTTTCTGTTGGGA showed a sensor-assay potency score (higher = more potent) of 0.127.

On to TAAGCCAAGGAATCTTGTCAAA, for which the sensor-assay potency score (higher = more potent) was -1.39.

TTCATTTCTTGACATGTGGAGC showed a sensor-assay potency score (higher = more potent) of -1.06.

TTGCCTATTGGTTCCTTTCTGG gave a sensor-assay potency score (higher = more potent) of 0.0888.

TATAACTCATACAATTCTCAAA: the sensor-assay potency score (higher = more potent) was -1.37.

TTTTCATTTCTTGACATGTGGA had a sensor-assay potency score (higher = more potent) of -0.589.

A further assay concerns the target C1orf106. The assay is described as above. To be noted: shRNA.
For the sequence TTGTAAGCCGCTCCGATCCTGC, the sensor-assay potency score (higher = more potent) is -0.983.

Take TATATAAGGAGATAGAGGCTGT: the sensor-assay potency score (higher = more potent) worked out at 0.0357.

In turn, TAAAACATAATCATATCACAGG had a sensor-assay potency score (higher = more potent) of -0.615.

These data come from the OligoGym collection.
Further: reference of the scale not given here.
